Test results from PubChem BioAssay (EPA / NIEHS).
Calls of active or inactive are those of the source. The calls were made as follows: active = hit-call score of the fitted dose curve at least 0.9, where 1 is the maximum; inactive = score below 0.9.

Experiments:
[1] = ATG_ISRE_CIS: Attagene CIS-FACTORIAL HepG2 Assay for human Interferon Regulatory Factor 1 (IRF1) binding to an Interferon-Stimulated Response Element (ISRE) (AID 2282948); settings: HepG2 ISRE cis-reporter (Attagene), mRNA transcription readout; actives raise or lower the signal
Outline: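 Endogenous transcription factor activity read as reporter transcript abundance via RT-PCR and capillary electrophoresis. HepG2 cells transiently transfected, 24 h chemical exposure. Gain or loss fitted against DMSO baseline.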

[2] = ATG_M_32_CIS: Attagene CIS-FACTORIAL HepG2 Assay for M32 Transcription Factor (Internal Marker) (AID 2282949); settings: HepG2 Attagene cis-factorial M32 reporter, mRNA; actives raise or lower the signal;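 also: background control marker of the multiplexed CIS panel rather than a real target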
Outline: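 Transient MRTU transfection of HepG2; 24 h compound treatment; TriZol RNA, oligo(dT) RT, reporter PCR, 6-FAM primer extension, HpaI cut, CE. Gain/loss of signal vs DMSO.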

[3] = ATG_M_06_CIS: Attagene CIS-FACTORIAL HepG2 Assay for M06 Transcription Factor (Internal Marker) (AID 2282950); settings: HepG2 Attagene CIS-FACTORIAL M06 internal marker reporter; actives raise or lower the signal
Outline: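 Measured 24 h post-dosing in transiently transfected HepG2 cells, this internal-marker endpoint reports reporter mRNA via RT-PCR with fluorescent primer extension and capillary electrophoresis. DMSO served as negative control and baseline for bidirectional fitting.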

[4] = molecular target: Hypoxia-inducible factor 1-alpha (Homo sapiens) (UniProt Q16665); assay: ATG_HIF1a_CIS: Attagene CIS-FACTORIAL HepG2 Assay for human Hypoxia Inducible Factor 1 (HIF1A) (AID 2282951); settings: HepG2 Attagene cis-factorial HIF1a reporter transcription; actives raise or lower the signal
Hypoxia-inducible factor 1-alpha (Homo sapiens), sequence (Q16665 whole entry, looked up): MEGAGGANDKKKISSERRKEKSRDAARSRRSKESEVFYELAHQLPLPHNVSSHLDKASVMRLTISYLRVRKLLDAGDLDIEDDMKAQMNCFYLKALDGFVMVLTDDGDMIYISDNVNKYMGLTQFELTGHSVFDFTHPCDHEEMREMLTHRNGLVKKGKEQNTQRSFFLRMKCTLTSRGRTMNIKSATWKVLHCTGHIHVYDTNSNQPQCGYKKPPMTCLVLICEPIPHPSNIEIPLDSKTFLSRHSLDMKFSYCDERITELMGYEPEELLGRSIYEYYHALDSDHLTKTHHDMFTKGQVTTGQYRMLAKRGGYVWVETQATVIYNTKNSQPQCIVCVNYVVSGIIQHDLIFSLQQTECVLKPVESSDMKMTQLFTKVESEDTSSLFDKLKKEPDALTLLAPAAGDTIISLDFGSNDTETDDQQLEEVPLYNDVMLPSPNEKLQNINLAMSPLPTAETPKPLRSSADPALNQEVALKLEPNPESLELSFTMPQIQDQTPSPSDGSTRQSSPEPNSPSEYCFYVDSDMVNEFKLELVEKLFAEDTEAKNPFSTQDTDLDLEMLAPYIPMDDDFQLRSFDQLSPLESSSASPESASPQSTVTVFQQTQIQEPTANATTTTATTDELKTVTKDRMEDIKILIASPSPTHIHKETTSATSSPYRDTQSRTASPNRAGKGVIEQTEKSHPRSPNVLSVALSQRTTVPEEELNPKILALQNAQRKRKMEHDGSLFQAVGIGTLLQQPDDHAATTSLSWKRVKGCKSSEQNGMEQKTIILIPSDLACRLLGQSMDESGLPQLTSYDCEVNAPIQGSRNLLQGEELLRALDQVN
Outline: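 Activity is fitted in both directions relative to DMSO. Reporter transcripts are read by RT-PCR, fluorescent primer extension and capillary electrophoresis after 24 h chemical treatment. The cells are HepG2 carrying transiently transfected cis-element-driven reporter units responding to endogenous factors.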

[5] = molecular target: Hepatocyte nuclear factor 6 (Homo sapiens) (UniProt Q9UBC0); assay: ATG_HNF6_CIS: Attagene CIS-FACTORIAL HepG2 Assay for human Hepatocyte Nuclear Factor 6 (HNF6) (AID 2282952); settings: HepG2 Attagene cis-factorial HNF6 reporter transcription; actives raise or lower the signal
Hepatocyte nuclear factor 6 (Homo sapiens), sequence (Q9UBC0 whole entry, looked up, the tested form may be a part): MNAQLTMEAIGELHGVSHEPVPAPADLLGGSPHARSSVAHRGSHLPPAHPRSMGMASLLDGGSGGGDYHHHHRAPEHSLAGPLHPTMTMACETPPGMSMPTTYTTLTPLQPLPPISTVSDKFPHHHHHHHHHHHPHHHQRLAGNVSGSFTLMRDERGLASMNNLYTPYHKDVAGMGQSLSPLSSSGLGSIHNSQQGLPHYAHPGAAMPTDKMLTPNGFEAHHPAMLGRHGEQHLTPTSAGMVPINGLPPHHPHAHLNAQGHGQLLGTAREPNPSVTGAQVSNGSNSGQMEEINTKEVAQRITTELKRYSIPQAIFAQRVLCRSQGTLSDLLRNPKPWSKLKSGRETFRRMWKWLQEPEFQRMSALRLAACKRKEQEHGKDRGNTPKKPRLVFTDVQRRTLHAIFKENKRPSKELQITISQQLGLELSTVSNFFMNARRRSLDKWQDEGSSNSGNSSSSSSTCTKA
Outline: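 First, HepG2 cells were transfected with the multiplexed cis reporter library and dosed with chemical for 24 h. Next, RNA was reverse-transcribed, PCR-amplified and fluorescently labelled. Finally, HpaI-digested fragments were read by capillary electrophoresis.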

[6] = molecular target: Heat shock factor protein 1 (Homo sapiens) (UniProt Q00613); assay: ATG_HSE_CIS: Attagene CIS-FACTORIAL HepG2 Assay for human Heat Shock Transcription Factor 1 (HSE) (AID 2282953); settings: HepG2 HSE cis-reporter, Attagene RNA transcription; actives raise or lower the signal
Heat shock factor protein 1 (Homo sapiens), sequence (Q00613 whole entry, looked up): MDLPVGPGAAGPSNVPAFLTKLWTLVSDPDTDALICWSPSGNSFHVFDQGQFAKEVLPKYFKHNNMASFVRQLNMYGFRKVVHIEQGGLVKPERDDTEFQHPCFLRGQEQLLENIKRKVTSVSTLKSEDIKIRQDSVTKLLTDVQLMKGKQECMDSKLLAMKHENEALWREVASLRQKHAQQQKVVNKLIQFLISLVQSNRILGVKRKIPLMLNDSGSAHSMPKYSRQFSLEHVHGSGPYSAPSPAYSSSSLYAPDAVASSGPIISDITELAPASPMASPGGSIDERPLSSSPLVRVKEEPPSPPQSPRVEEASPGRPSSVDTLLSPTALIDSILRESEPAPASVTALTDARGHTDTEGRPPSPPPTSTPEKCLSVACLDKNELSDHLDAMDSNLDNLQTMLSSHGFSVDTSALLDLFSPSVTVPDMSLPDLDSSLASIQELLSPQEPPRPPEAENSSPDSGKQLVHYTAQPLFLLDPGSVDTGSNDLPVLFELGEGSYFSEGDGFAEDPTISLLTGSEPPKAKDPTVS
Outline: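 Reporter mRNA induction in HepG2 is measured 24 h after dosing, using transiently transfected multiplexed cis-regulated reporter units. Signal comes from capillary electrophoresis of labelled RT-PCR products, with DMSO as negative control.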

[7] = ATG_MRE_CIS: Attagene CIS-FACTORIAL HepG2 Assay for human Metal Responsive Element (MRE) (AID 2282954); settings: HepG2 MRE cis-reporter transcription, Attagene multiplex; actives raise or lower the signal
Outline: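 Readout: capillary electrophoresis of 6-FAM-labelled, HpaI-digested RT-PCR reporter products. System: HepG2 cells carrying transient multiplexed cis reporters, dosed 24 h. Analysis: bidirectional fit, DMSO baseline.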

[8] = ATG_PBREM_CIS: Attagene CIS-FACTORIAL HepG2 Assay for human Phenobarbital-responsive Enhancer Module (PBREM) (AID 2282955); settings: HepG2 PBREM cis-reporter, Attagene multiplexed transcription; actives raise or lower the signal
Outline: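 Endogenous transcription factor activity was read from reporter transcripts in transiently transfected human HepG2 liver cells after 24 h dosing. RT-PCR products were fluorescently labelled, HpaI-cut and sized by capillary electrophoresis; activity fitted bidirectionally against DMSO baseline.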

Measured: AC50

Cc1cc(C)c(C)c(O)c1
inactive: [1] | [2] | [3] | [4] | [5] | [6] | [7] | [8]

CCN(CC#N)c1cccc(C)c1
inactive: [1] | [2] | [3] | [4] | [5] | [6] | [7] | [8]

O=S(=O)(O)c1ccc2cc(O)c(S(=O)(=O)O)cc2c1
active: [1] 160 µM | [4] 171 µM | [7] 169 µM
inactive: [2] | [3] | [6] | [8]

O=C1CCC(=O)N1Cl
inactive: [1] | [2] | [3] | [4] | [5] | [6] | [7] | [8]

O=C1C(N(CO)C(=O)NCO)N(CO)C(=O)N1CO (stereo unspecified)
inactive: [1] | [2] | [3] | [4] | [5] | [6] | [7] | [8]

N[C@H]1C(O)O[C@H](CO)[C@H](O)[C@@H]1O (stereo partly specified)
inactive: [1] | [2] | [3] | [4] | [5] | [6] | [7] | [8]

N#CCc1ccc(Cl)cc1Cl
inactive: [1] | [2] | [4] | [5] | [6] | [7]

O=CN1CCCCC1
inactive: [1] | [2] | [3] | [4] | [5] | [6] | [7] | [8]

CC(C)C1=CC2=CC[C@@H]3[C@](C)(CCC[C@@]3(C)C(=O)O)[C@H]2CC1
active: [4] 100 µM | [6] 145 µM | [7] 106 µM
inactive: [1] | [2] | [3] | [5] | [8]

Cc1ccc2c(c1)C(=O)c1ccccc1C2=O
inactive: [1] | [2] | [3] | [4] | [5] | [6] | [7] | [8]

CCCCC(CC)COC(=O)c1ccccc1 (stereo unspecified)
inactive: [1] | [2] | [4] | [5] | [6] | [7] | [8]

CCOc1ccc(N)c([N+](=O)[O-])c1
inactive: [2] | [4] | [5] | [7]

C[C@]12CCC(=O)C=C1CC[C@@H]1[C@@H]2C(=O)C[C@@]2(C)[C@H]1CC[C@]2(O)C(=O)CO
inactive: [1] | [2] | [3] | [5] | [6] | [7] | [8]

Cc1c(C)c([N+](=O)[O-])c(C(C)(C)C)c([N+](=O)[O-])c1C
inactive: [1] | [2] | [3] | [4] | [6] | [7] | [8]

CCOC(=O)Cc1cccc2ccccc12
inactive: [1] | [2] | [3] | [4] | [5] | [7] | [8]

SCCc1cnccn1
active: [1] 43.3 µM
inactive: [2] | [4] | [5] | [6] | [7] | [8]

CCO[Si](CCCN=C=O)(OCC)OCC
inactive: [1] | [2] | [4] | [5] | [6] | [7] | [8]

O=S(=O)(Oc1ccc(Cl)cc1Cl)c1ccccc1
active: [7] 32.8 µM | [8] 7.97 µM
inactive: [2] | [3] | [4] | [5] | [6]

c1ccc(CNCc2ccccc2)cc1
inactive: [2] | [3] | [4] | [5] | [6] | [7] | [8]

COc1ccc(NC(C)=O)cc1N
inactive: [2] | [3] | [4] | [6] | [7] | [8]

CC(C)(C)C(=O)CCc1ccc(Cl)cc1
inactive: [1] | [2] | [3] | [4] | [5] | [6] | [7] | [8]

CC1(C)O[C@@H]2C[C@H]3[C@@H]4C[C@H](F)C5=CC(=O)C=C[C@]5(C)[C@@]4(F)[C@@H](O)C[C@]3(C)[C@]2(C(=O)CO)O1
inactive: [2] | [3] | [4] | [5] | [6] | [7]

CC/C=C\CCOC(=O)CCCCC
inactive: [1] | [2] | [3] | [4] | [6] | [7]

Cc1cccc(C(=O)O)c1
inactive: [1] | [2] | [3] | [4] | [6] | [7] | [8]

Cc1ccc(C(C)(C)C)cc1
inactive: [1] | [2] | [3] | [4] | [6] | [7]

O=C(Oc1ccccc1)c1ccc2ccccc2c1O
inactive: [1] | [2] | [3]
active: [4] 34.6 µM | [7] 57.2 µM | [8] 24.8 µM

C=CC(=O)NC(C)(C)CS(=O)(=O)O
inactive: [1] | [2] | [3] | [4] | [5] | [6] | [7] | [8]

CCCCCCC1(C)CCC(=O)O1 (stereo unspecified)
inactive: [1] | [2] | [4] | [5] | [6] | [7] | [8]

N#[N+]c1ccc2c(S(=O)(=O)[O-])cccc2c1O
inactive: [1] | [2] | [3] | [4] | [5] | [7] | [8]

CC1=CC[C@H](C(C)C)C=C1
active: [7] 66.3 µM
inactive: [1] | [2] | [3] | [4] | [6] | [8]

COc1cc(NC(=O)CC(C)=O)c(OC)cc1Cl
inactive: [1] | [2] | [3] | [4] | [5] | [7] | [8]

CC(CC=O)c1ccccc1 (stereo unspecified)
inactive: [2] | [3] | [4] | [5] | [6] | [8]
active: [1] 56.1 µM | [7] 104 µM

CCN(Cc1cccc(S(=O)(=O)O)c1)c1ccc(C(=C2C=CC(=[N+](CC)Cc3cccc(S(=O)(=O)[O-])c3)C=C2)c2ccccc2)cc1
inactive: [1] | [2] | [4] | [5] | [7] | [8]
active: [6] 83 µM

c1ccc(-c2ccccn2)nc1
inactive: [1] | [2] | [3] | [5] | [6] | [7]

COC=O
inactive: [1] | [2] | [4] | [5] | [6] | [7] | [8]

CCC(C)(C)C1CCCCC1OC(C)=O (stereo unspecified)
inactive: [2] | [3] | [4] | [5] | [6] | [7] | [8]

CC(=O)OCc1ccco1
inactive: [1] | [2] | [4] | [5] | [6] | [7] | [8]

COc1ccc2nc(N)sc2c1
inactive: [1] | [2] | [3] | [4] | [5] | [7] | [8]

CC(=O)Nc1nnc(S(N)(=O)=O)s1
inactive: [1] | [2] | [3] | [4] | [6] | [7] | [8]

CC(=O)OCCC1CCCCC1
inactive: [1] | [2] | [3] | [4] | [5] | [7] | [8]
